Screening results (PubChem)
Most compounds without a hit are left out; they make up all but 3% or so of the library.
Glioma ERSR ind = inducers of ER stress response in human glioma cells. U87-MG GRP78 promoter luciferase reporter, 16 h. Potency, µM, inactives show top-dose activation, usual class: activators. 420,000 compounds, 0.02% hits. AID 602332; further: potency means the concentration at half of the fitted maximal effect; series mostly up to about 76 µM; % of control where 0% means no effect; nearly all actives have a fitted effect of over 35% in size
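ERSR induction read as luciferase luminescence (Bright-Glo, 10 min at room temperature) in stably transfected human U87-MG glioma cells exposed to compounds for 16 h, using GRP78 as sensor.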
Nrf2 ARE act = Nrf2 pathway activation. AREc32 ARE-luciferase reporter (MCF7-derived line), luminescence, 24 h. 410,000 compounds, 0.31% hits. Potency, µM (top dose mostly 46.1 µM), inactives show at the highest dose activation, hits mostly activators. AID 624171; further: potency means the concentration at half of the fitted maximal effect; % of control where 0% means no effect; nearly all actives have a fitted effect of over 65% in size
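Luciferase luminescence (Steady-Glo, 30 min at room temperature) served as the read-out of ARE activation in AREc32 cells treated with compounds for 24 hr at 37 deg C.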
D3 antag = antagonists of human D3 dopamine receptor; P35462; D3R cells, DiscoveRx beta-arrestin luminescence, antagonist mode; active compounds read low; max response, negative = inhibition, %; 360,000 compounds, 2.5% hits; in the data active means max response below about -50%; inconclusive means no clear call, values can overlap the other calls; further: on the % scale 0 is the no-effect control and ±100 the full control effect
Target sequence (P35462 whole entry, looked up): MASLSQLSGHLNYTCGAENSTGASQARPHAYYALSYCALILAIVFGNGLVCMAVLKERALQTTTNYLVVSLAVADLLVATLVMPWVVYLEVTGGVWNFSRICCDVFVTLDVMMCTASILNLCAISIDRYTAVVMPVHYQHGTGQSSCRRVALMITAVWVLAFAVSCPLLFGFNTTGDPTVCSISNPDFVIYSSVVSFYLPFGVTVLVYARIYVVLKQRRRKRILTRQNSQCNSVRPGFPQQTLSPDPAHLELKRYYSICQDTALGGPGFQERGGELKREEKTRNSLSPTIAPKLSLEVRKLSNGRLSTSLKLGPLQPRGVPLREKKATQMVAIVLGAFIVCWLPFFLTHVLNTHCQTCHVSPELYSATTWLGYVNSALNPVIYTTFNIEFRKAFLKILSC
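Cells expressing the human receptor were seeded at 1500 cells/well, incubated overnight at 37 degrees C in 5% CO2, then exposed to library compounds with dopamine controls for 90 minutes at 37 degrees C before luminescent detection.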
DRD3 agonist = activates the human D3 dopamine receptor; max activation, %; D3R DiscoveRx beta-arrestin cells, luminescence, 90 min; P35462; 410,000 compounds, 0.58% hits; in the data active means max activation above about 30%; further: 0% is about no effect
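Agonist-mode cell screen: cells plated at 1500/well and incubated overnight at 37 °C, then exposed to library compounds for 90 min at 37 °C. Detection reagent was added for 30–60 min at room temperature, and luminescence was read.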
* marks the source's active call; other numbers are inactive results; ? = inconclusive; . = not tested or not shown; [ ] = dose if it differs, or a comment. Unless noted, the call rests on the fitted dose curve; in most records, active means well fitted curve in the direction sought with a large enough effect; inconclusive means small, poorly fitted or top-dose-only effect, or another doubt; inactive means no such curve, though single readings can be large; an effect the other way counts as inactive or inconclusive.

SMILES	Glioma ERSR ind	Nrf2 ARE act	D3 antag	DRD3 agonist
Cc1noc(C)c1CC(=O)N1CCOc2c(cc(-c3nc4ccccc4s3)cc2OC2CCOC2)C1 (configuration not stated)	-1%	.	.	.
CCOC(=O)C1CCCN(CC(=O)Nc2c(C(=O)OC)[nH]c3ccc(Br)cc23)C1 (configuration not stated)	-5%	4%	-51*	-15
O=C(c1ccc2c3c(cccc13)CC2)C1CCCN(Cc2ccc(OCCO)cc2)C1 (configuration not stated)	-4%	4%	-97*	-1
O=C(/C(=C\c1ccccc1)c1nc2ccccc2[nH]1)c1ccc(Cl)cc1	-6%	18%	-71*	-3
CC(=O)N1CCN(C(C)=O)C1c1ccccc1	-4%	0%	-11	1
COc1cc(OC)c(OC)cc1/C=C/c1cc[n+](C)c2ccccc12	-3%	.	.	.
N#Cc1c(-c2cccs2)cc(-c2cccnc2)nc1N	-3%	8%	44	0
COc1ccc(NC(=O)CN2CCN(Cc3ccc4c(c3)OCO4)CC2)cc1OC	7%	0%	-73*	-10
CC(CNC(=O)Cn1cnc2c(NCc3ccccc3)ncnc21)c1ccccc1 (configuration not stated)	-1%	-1%	5	45*
CCc1nc2cc(C(=O)N3CCC[C@H]3C(=O)OC)cc(NC(=O)c3ccccc3OC)c2n1C	-4%	.	.	.
Cn1ccnc1C1CCCCN1C(=O)CN1Cc2ccccc2OC(c2ccccc2F)C1 (configuration not stated)	-2%	.	.	.
COc1cccc(C(=O)N(Cc2cc3cc4c(cc3nc2N(C)C)OCO4)CC2CCCO2)c1 (configuration not stated)	-3%	.	.	.
Cc1c(C2(c3cc(C(C)C)c(O)c(Br)c3C)OS(=O)(=O)c3ccccc32)cc(C(C)C)c(O)c1Br	-3%	.	.	.
CN1CCc2c(sc(NC(=O)Cc3ccc(F)cc3)c2C(N)=O)C1	-7%	0%	-51*	-3
Cn1nnc2c[n+](CC(=O)c3ccc(Cl)cc3)cc(Br)c21	-2%	12%	-29	-7
CCN(CC)c1ccc2cc(C(C)=O)c(=O)oc2c1	6%	1%	1	-7
O=C(COc1ccc(Cl)cc1Cl)N/N=C/CCc1ccccc1	-5%	0%	-55*	-2
CC1Sc2ccccc2N(Cc2ccc(OC(F)(F)F)cc2)C1=O (configuration not stated)	-2%	0%[9.22 µM]	3	-2
COc1cc(/C=N/Nc2ccccn2)ccc1O	3%	8.9µM*	?	-2
CCCCCCSc1cc(-c2nc3cnccn3c2NCCCC)ccc1OC	-6%	-2%	185	104*
Cc1ccccc1C(=O)NCCN1CCC(n2c(=O)[nH]c3ccccc32)CC1	.	0%	-109*	-11
COCCNC(=O)c1cc(OC)c(OC)cc1[N+](=O)[O-]	-4%	-1%	3	-1
CCc1ccc(C(=O)/C=C/c2ccc([N+](=O)[O-])o2)cc1	-17%	?	-56*	-2
Cc1csc(NC(=S)NC(=O)c2ccccc2)n1	0%	6.3µM*	-28	0
COc1nnc(-c2ccc(N3CCOCC3)c(NC(=O)c3ccccc3)c2)c2ccccc12	-6%	-1%	-23	2
SMILES	Glioma ERSR ind	Nrf2 ARE act	D3 antag	DRD3 agonist
N=c1c[n+](N2CCOCC2)[n-]o1	0%	-1%	-107*	-11
Cc1ccc(C(c2nnnn2C(C)(C)C)N2CCN(C3CCCC3)CC2)cc1 (configuration not stated)	-1%	0%	-92*	-16
CN(CCO)C(=O)c1cn(C2CCN(Cc3ccc(C(F)(F)F)cc3)CC2)nn1	0%	.	.	.
COc1cc(OC)c(/C=C/c2nccc3ccccc23)c(OC)c1	-4%	.	.	.
COC(=O)N1CCCc2cc(S(=O)(=O)N3CCN(c4ccccc4)CC3)ccc21	-2%	0%	.	1
Cc1nnc(SCC(=O)N2CC(=O)Nc3ccccc32)n1Cc1ccccc1	-3%	0%	-66*	-6
CCN(CC)CCOC(=O)C(c1ccccc1)c1ccccc1	-2%	0%	-67*	-82
NC(c1ccc(F)c(F)c1)c1nc(-c2cc(F)cc(F)c2)cs1 (configuration not stated)	-3%	-1%[9.22 µM]	-72*	9
COc1cc(/C=C(/C(=O)c2cccs2)c2nc3ccccc3[nH]2)ccc1O	?	7%	-19	-28
C[C@@H]1C[C@@H]2OC(=O)[C@]3(C)[C@H]2[C@@H](OC3(C)O)[C@]2(C)C(=O)C=C[C@H]12 (some centres not stated)	3%	14µM*	-53*	-21
COc1ccccc1CCNc1ncnc2sc(C(=O)N3CCCCC3)c(C)c12	-2%	.	.	.
CC(=O)Nc1cccc(-c2ccnc3c2CC(C(=O)NCc2cccs2)O3)c1 (configuration not stated)	-4%	0%[9.22 µM]	-78*	-12
Cc1cc(C(=O)O)ccc1NCc1cccnc1	-5%	0%	11	2
CC(C)C#Cc1ccc2c(c1)O[C@@H](CN(C)C(=O)c1cnccn1)[C@@H](C)CN([C@@H](C)CO)S2(=O)=O	-3%	4%	-16	1
CCCC(=O)OC1(C(=O)CO)CCC2C3CCC4=CC(=O)CCC4(C)C3C(O)CC21C (configuration not stated)	-7%	.	.	.
COC(=O)C1=CO[C@@H](O[C@@H]2O[C@H](CO)[C@@H](O)[C@H](O)[C@H]2O)C2C(CO)=CCC12 (some centres not stated)	-3%	0%	-16	16
O=C(C1CCCCC1)N(Cc1ccccc1)c1ccccn1	-3%	-1%	5	1
CCCN(CC(=O)Nc1ccc(Cl)cc1Cl)C(=O)/C=C/c1ccco1	6%	11µM*	-3	-7
O=C(CN1CCN(c2ccc(O)cc2)CC1)Nc1ccc(S(=O)(=O)N2CCCC2)cc1	-4%	3%	9	98*
Oc1nc(Nc2ccc(F)cc2)sc1/C=C1\C=Nc2ccccc21	3%	19%	-11	-2
S=c1[nH]nc(-c2ccco2)n1/N=C/C=C/c1ccccc1	-7%	27%	-64*	-13
CCCN1CCC(=O)N(C(CSc2ccc(Br)cc2)Cc2ccccc2)CC1 (configuration not stated)	-2%	.	.	.
O=Nc1ccc(/C=C/c2ccnc3ccccc23)cc1	-4%	.	.	.
NC(=O)SCC(=O)Nc1ccc(Cl)cc1	?	9%	-53*	-11
COc1ccc(NC(=O)Cn2cc(C(=O)c3ccc(C)c(C)c3)c(=O)c3cc(OC)ccc32)cc1	-2%	-1%	.	-11
NNC(=O)c1cc2ccccc2[nH]1	-6%	7%	-52*	-10
CCOC(=O)c1ccc(NC(=O)c2nc(S(=O)(=O)Cc3ccccc3)ncc2Cl)cc1	-13%	3.2µM*	?	-37
COc1ccc2cc3c(N)c(C(=O)NCc4ccco4)sc3nc2c1	-4%	6%	-55*	-3
